Compounds with a hit are over-represented: about 3% of the library has one in this group of screens.
SENP7 block: inhibitors of human SENP7 protease; recombinant SENP7, Z-RLRGG-aminoluciferin luminescence, 40 min; inhibition, % at 5 µM; 1.5% of 330,000 active;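 active = inhibition above about 50% at the single test dose, limit read from the data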
SENP8 block-1: inhibitors of human SENP8 protease; Q96LD8; recombinant SENP8, Nedd8 substrate fluorescence; inhibition, % at 20 µM; 0.64% of 360,000 active; AID 602440; in the data active = inhibition mostly above about 40%, no sharp cut-off; inactive = mostly below about 27%
Target sequence (Q96LD8 whole entry, looked up): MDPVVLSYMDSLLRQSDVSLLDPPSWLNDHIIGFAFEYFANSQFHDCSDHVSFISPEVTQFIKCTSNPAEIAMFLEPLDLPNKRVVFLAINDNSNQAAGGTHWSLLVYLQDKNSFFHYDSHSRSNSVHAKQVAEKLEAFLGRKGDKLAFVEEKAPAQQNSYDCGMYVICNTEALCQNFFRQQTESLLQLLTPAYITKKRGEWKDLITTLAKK
SENP6 block: SENP6 protease inhibition | Q9GZR1 | Recombinant SENP6 catalytic domain, aminoluciferin luminescence | inhibition, % at 10 µM | 1.8% of 330,000 active | AID 2599;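 active = inhibition above about 50% at the single tested dose, limit read from the data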
SENP8 block-2: inhibitors of human SENP8 protease; 1.2% of 330,000 active; purified SENP8, Z-RLRGG-aminoluciferin cleavage, luminescence; inhibition, % at 10 µM; in the data active = inhibition above about 50%
PPC-1+TRAIL kill: kills PPC-1 cancer cells in the presence of TRAIL; PPC-1 cells + TRAIL, ATPLite viability luminescence; cell killing (% activity), % at 4 µM or 5 µM; 0.41% of 220,000 active; AID 1443;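 active = cell killing above 50% in the first pass at 4 µM, then a duplicate retest at 5 µM averaging 50% or more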
C8 TRAIL sens: sensitizes caspase-8 expressing cells to TRAIL; inhibition (viability loss, TRAIL sensitization), % at 10 µM; 1% of 360,000 active; NB7+C8 cells + TRAIL, ATPlite viability luminescence; AID 624354;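 active = compounds causing at least 50% loss of cell viability in the single-dose screen, relative to plate controls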
Large screens that a line does not name were inactive.

CC(=O)Nc1cccc(C(=O)NNC(=O)c2ccccc2-n2cccc2)c1	none (no result: PPC-1+TRAIL kill)
COc1cccc(NC2=C(NCCO)C(=O)c3ccccc3C2=O)c1	SENP8 block-1 54 (no result: PPC-1+TRAIL kill)
Cc1[nH]n(-c2nc(-c3ccc(Cl)cc3)cs2)c(=O)c1N=Nc1ccc(O)cc1	SENP8 block-1 41.1, C8 TRAIL sens 80.5
COc1cccc(CN(C)C(=O)c2ccccc2Sc2ccccc2C#N)c1OC	none (no result: PPC-1+TRAIL kill)
c1cc(-c2cc3cc(N4CCOCC4)ccc3o2)cs1	C8 TRAIL sens 79 (no result: PPC-1+TRAIL kill)
Cc1nn(Cc2ccc(Cl)cc2)c(C)c1NC(=O)Cn1nc([N+](=O)[O-])c(Cl)c1C	none
O=C(CSc1nnc(NC(=O)c2ccc(F)cc2)s1)NC1CCCC1	C8 TRAIL sens 63 (no result: PPC-1+TRAIL kill)
C[C@@H]1CN([C@@H](C)CO)C(=O)CCCn2nncc2CO[C@H]1CN(C)S(=O)(=O)c1ccc(Oc2ccccc2)nc1	none (no result: SENP7 block, SENP6 block, SENP8 block-2, PPC-1+TRAIL kill)
CCN(c1ccccc1)S(=O)(=O)c1ccc(N2CCN(c3ccccc3O)CC2)nc1	none (no result: PPC-1+TRAIL kill)
CCOc1ccccc1-c1cc(C(=O)N/N=C/c2cccnc2)c2ccccc2n1	none (no result: PPC-1+TRAIL kill)
Cc1ccc(-c2cn(-c3ccccc3)c(=S)[nH]2)cc1C	SENP7 block 86.5, SENP6 block 80.7, SENP8 block-2 65.9 (no result: PPC-1+TRAIL kill)
COc1ccc(NC(=O)CN2CCOCC2)cc1S(=O)(=O)N1CCCCC1	none (no result: PPC-1+TRAIL kill)
O=c1/c(=C/c2ccccn2)sc2nc3ccccc3n12	SENP7 block 97.7, SENP6 block 84.2, SENP8 block-2 79.0, C8 TRAIL sens 54.4
Cc1sc2ncn(CC(=O)NCC(=O)N3CCN(c4ccccc4F)CC3)c(=O)c2c1C	none (no result: PPC-1+TRAIL kill)
O=C(c1cc2ccccc2s1)N1CCOCC1	none
CC(NC(=O)C1CCN(S(=O)(=O)c2ccc3c(c2)NC(=O)CO3)CC1)c1ccccc1 (stereo unspecified)	none (no result: PPC-1+TRAIL kill)
CC12CCC(/C(=C/NNc3ccc([N+](=O)[O-])cc3[N+](=O)[O-])C1=O)C2(C)C (stereo unspecified)	SENP8 block-1 30 (no result: SENP7 block, SENP6 block, SENP8 block-2, PPC-1+TRAIL kill)
O=C(CN1C(=O)/C(=C/c2ccco2)SC1=S)NC1CCS(=O)(=O)C1 (stereo unspecified)	SENP8 block-1 41 (no result: PPC-1+TRAIL kill)
Cc1ccccc1Cn1c(C)nc2ccc([N+](=O)[O-])cc2c1=O	none (no result: PPC-1+TRAIL kill)
CCCC(=O)Nc1nc2ccc(OCC)cc2s1	none
CCOC(=O)c1cnc2c(C(=O)OCC)cnn2c1N	none
CCCCC[C@@H](/C=C/C1C(=O)C=C[C@H]1C/C=C\CCCC(=O)OC)OC(C)=O (stereo partly specified)	none (no result: SENP7 block, SENP6 block, SENP8 block-2, PPC-1+TRAIL kill)
Cc1ccc(S(=O)(=O)N2CCN(C(=O)c3ccc4ccccc4n3)CC2)c(C)c1	none (no result: PPC-1+TRAIL kill)
COc1ccc(N=C(C)C2C(=O)c3ccccc3C2=O)cc1	C8 TRAIL sens 74 (no result: SENP7 block, SENP6 block, SENP8 block-2, PPC-1+TRAIL kill)
CC(C)C(=O)N[C@@H]1c2ccccc2CC[C@@H]1O	none (no result: SENP6 block, SENP8 block-2, PPC-1+TRAIL kill)
Cc1cccc(NC(=O)c2ccccn2)c1C	none
C/C(=N\NC(=O)c1cc(-c2cccnc2)nc2ccccc12)c1ccc(O)cc1O	PPC-1+TRAIL kill 51.1
COc1ccc(Cl)cc1NC(=O)CCCn1c(=O)c2cccn2c2cccnc21	none (no result: SENP7 block, SENP6 block, SENP8 block-2, PPC-1+TRAIL kill)
COc1cccc(NC(=S)Nc2cccc3ccccc23)c1	SENP6 block 88.8, SENP8 block-2 87.9 (no result: PPC-1+TRAIL kill)
Cc1cc(C(=O)COC(=O)c2ccc(O)cc2O)c(C)n1C(C)C	none (no result: PPC-1+TRAIL kill)
CC(NCc1cccnc1)c1ccccc1 (stereo unspecified)	none (no result: PPC-1+TRAIL kill)
CCOC(=O)N1CCC(N2C(=O)c3ccc(C(=O)Nc4ccc(OC)c(OC)c4)cc3C2=O)CC1	SENP8 block-1 13 (no result: PPC-1+TRAIL kill)
COc1cccc(NC(=O)/C=C/c2ccc([N+](=O)[O-])cc2)c1	SENP6 block 75, SENP8 block-2 51
N#C/C(N=Nc1ccccc1O)=N\Nc1ccccc1O	SENP8 block-1 58.3, SENP6 block 85.3, SENP8 block-2 73.7, C8 TRAIL sens 53.5 (no result: PPC-1+TRAIL kill)
CCOc1ccc(OCCC(=O)Nc2cccc(S(=O)(=O)N3CCCC3)c2)cc1	none (no result: PPC-1+TRAIL kill)
COc1ccc(Cl)c(NC(=O)C/C(C)=N/NC(=O)CCc2ccccc2)c1	none (no result: PPC-1+TRAIL kill)
Cn1cnc([N+](=O)[O-])c1Sc1ncnc2nc[nH]c12	C8 TRAIL sens 67
CCC(C)(C)c1ccc(OCCCC[n+]2ccc(C)cc2)c(C(C)(C)CC)c1	none (no result: SENP8 block-1, C8 TRAIL sens)
O=C(O)COc1ccccc1/C=N/NC(=O)CSc1nnc(SCc2ccccc2)s1	SENP6 block 56
N#CC1(Nc2ccc(S(N)(=O)=O)cc2)CCCC1	none (no result: SENP7 block, SENP6 block, SENP8 block-2, PPC-1+TRAIL kill)
Cc1ccnc(Nc2nc(-c3ccc(Cl)cc3)cs2)c1	none (no result: PPC-1+TRAIL kill)
